“And” between values parts separate entries of the source, which are not always exact repeats. Equal entries are not always repeated. About 1,500 (0.58%) of roughly 260,000 compounds were called active. About 5% were inconclusive and are not listed.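 The calls were made as follows: active = inhibition above a set limit at one or more doses, reproduced on every date tested; inconclusive = results disagree between test dates, or hit never tested in dose response; inactive = the rest.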 Not all results are given here. Measured potencies and affinities stand elsewhere.
Molecular target: Virion infectivity factor (Human immunodeficiency virus type 1 group M subtype B (isolate BH10)) + Virion infectivity factor (Human immunodeficiency virus type 1 group M subtype B (isolate BRU/LAI)) + Virion infectivity factor (Human immunodeficiency virus type 1 group M subtype B (isolate PCV12)) + Virion infectivity factor (Human immunodeficiency virus type 1 group M subtype B (isolate HXB2)) + DNA dC->dU-editing enzyme APOBEC-3G (Homo sapiens) (UniProt P69720+P69721+P69722+P69723+Q9HC16)
Experiment: inhibitors of Vif binding to APOBEC3G peptide, primary screen, biochemical, TR-FRET, GST-Vif 1-94, biotin-A3G peptide, dose response retest (AID 1117319);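 also: Vif residues 1-94 fused to GST binding biotinylated APOBEC3G peptide 110-148; 0% = full assay without inhibitor and 100% = GST in place of GST-Vif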
Settings: hits give high values

Row | SMILES | inhibition
1 | O=C(NC(C(=O)N/N=C/c1cccc2ccccc12)c1n[nH]c(=O)c2ccccc12)c1ccccc1 (configuration not stated) | 4.11% (inactive)
2 | O=[N+]([O-])c1ccc(NN=Cc2ccccc2O)nc1 | 7.07% (inactive)
3 | O=C(O)Cc1ccccc1C(=O)O | 0.17% (inactive)
4 | O=C(O)Cc1c(O)ccc2ccccc12 | 3.01% (inactive)
5 | O=C(N/N=C1\CCCc2ccccc21)c1cccc([N+](=O)[O-])c1 | 3.37% (inactive)
6 | COC(=O)CCN(C(=O)c1ccc(N2CCCCC2)c([N+](=O)[O-])c1)c1ccccn1 | -7.46% (inactive)
7 | COc1ccc(C(=O)NNC(=O)c2ccc(C)cc2)cc1S(=O)(=O)N1CCCC1 | -1.1% (inactive)
8 | CCCCCC(=O)N1C[C@H](n2cc(C3CC3)nn2)[C@@H](O)C[C@@H]1c1ccc(C)cc1 | -2.78% (inactive)
9 | COc1ccccc1C(=O)n1nc(-c2ccc(Cl)cc2)nc1N | 20.4% (inactive)
10 | COc1ccc(C(=O)n2nc(-c3ccccc3)nc2N)cc1OC | -0.61% (inactive) and -0.84% (inactive)
11 | Cc1occc1C(=O)N(C)CC1CCCN(CCc2ccccc2F)C1 (configuration not stated) | 7.6% (inactive)
12 | O/N=C1\CCCC\C1=C/c1ccccc1 | 5.14% (inactive)
13 | NC(=N\N=Cc1ccco1)/C(N)=N/N=Cc1ccco1 | 27.4% (inactive)
14 | O=C1/C(=C/c2ccco2)CCC1C1CCCC1 (configuration not stated) | 25.4% (inactive)
15 | COc1ccc2c(c1)CC/C(=C/c1ccco1)C2=O | 26.2% (inactive)
16 | O=C1/C(=C\c2ccccc2)CCC/C1=C/c1ccccc1 | -1.78% (inactive)
17 | O=C1C(=Cc2ccco2)CCC1=Cc1ccco1 | -4.11% (inactive)
18 | Cc1ccccc1C(=O)NC1CCS(=O)(=O)C1 (configuration not stated) | -1.4% (inactive)
19 | CCc1ccc(CN(C)Cc2nc(Cc3ccc(OC)c(OC)c3)no2)nc1 | -3.31% (inactive)
20 | COc1ccc(OC)c(NC(=O)CCN2CCN(c3ccccc3F)CC2)c1 | 25.7% (inactive)
21 | Nc1nc(CN2CCCCCC2)nc(Nc2ccc(F)cc2)n1 | -3.7% (inactive)
22 | O=C(CCNS(=O)(=O)c1ccc(Br)cc1)NCCc1ccccc1 | -1.9% (inactive)
23 | Cc1ccc(S(=O)(=O)CCC(=O)NCCc2ccccc2)cc1 | 1.3% (inactive)
24 | Cc1ccc(S(=O)(=O)CCC(=O)NC2CCCCC2)cc1 | 3.12% (inactive)
25 | Cc1ccc(CCNC(=O)CCS(=O)(=O)c2ccc(Br)cc2)cc1 | 28.3% (inactive)
26 | COc1ccc(S(=O)(=O)CCC(=O)NC2CCCCC2)cc1 | 23.2% (inactive)
27 | COc1ccc(S(=O)(=O)CCC(=O)NCCc2ccc(S(N)(=O)=O)cc2)cc1 | 12.3% (inactive)

Source: PubChem BioAssay AID1117319 (Southern Research Institute, 2015)
